Source: PubChem BioAssay AID1159580 (chemical genetic matrix, 2015)
Out of some 5,500 compounds screened, about 2,000 (36%) were called active. Another 18% or so got no clear call; they are omitted. No stated cut-off is given here; in the data, active means normalized growth mostly below about 0.91 (no sharp cut-off); inconclusive means no clear call, values can overlap the other calls; inactive means mostly above about 0.92. This is one part of the list.

Assay: chemical genetic growth profiling, strain panel (AID 1159580);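 further: tested at 20 µM; growth read once vehicle control cultures reached saturation at 30 °C; 1 = growth at the plate median or of vehicle wells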
Settings: growth OD
[1] = S. cerevisiae deletion strains, locus YPL055C, strain LGE1, stronger effect = lower value
[2] = S. cerevisiae deletion strains, locus YBR229C, strain ROT2, stronger effect = lower value
[3] = S. cerevisiae deletion strains, locus YDL101C, strain DUN1, stronger effect = lower value
[4] = S. cerevisiae deletion strains, locus YDR150W, strain NUM1, stronger effect = lower value
[5] = S. cerevisiae deletion strains, locus YEL061C, strain CIN8, stronger effect = lower value
[6] = S. cerevisiae deletion strains, locus YGR078C, strain PAC10, stronger effect = lower value
[7] = S. cerevisiae deletion strains, locus YHR030C, strain SLT2, stronger effect = lower value
[8] = S. cerevisiae deletion strains, locus YHR087W, strain rtc3, stronger effect = lower value
[9] = S. cerevisiae deletion strains, locus YJR043C, strain POL32, stronger effect = lower value
[10] = S. cerevisiae deletion strains, locus YJR075W, strain HOC1, stronger effect = lower value
[11] = S. cerevisiae deletion strains, locus YLR039C, strain RIC1, stronger effect = lower value
[12] = S. cerevisiae deletion strains, locus YLR058C, strain SHM2 (second series), stronger effect = lower value
[13] = S. cerevisiae deletion strains, locus YLR085C, strain ARP6, stronger effect = lower value
[14] = S. cerevisiae deletion strains, locus YLR262C, strain YPT6, stronger effect = lower value
[15] = S. cerevisiae deletion strains, locus YML094W, strain GIM5, stronger effect = lower value
[16] = S. cerevisiae deletion strains, locus YMR219W, strain ESC1, stronger effect = lower value
[17] = S. cerevisiae deletion strains, locus YMR263W, strain SAP30, stronger effect = lower value
[18] = S. cerevisiae deletion strains, locus YNL153C, strain GIM3, stronger effect = lower value
[19] = S. cerevisiae deletion strains, locus YNL298W, strain CLA4 (second series), stronger effect = lower value
[20] = S. cerevisiae deletion strains, locus YNL322C, strain KRE1, stronger effect = lower value
[21] = S. cerevisiae deletion strains, locus YNR030W, strain Alg12, stronger effect = lower value
[22] = S. cerevisiae deletion strains, locus YOL006C, strain TOP1, stronger effect = lower value
[23] = S. cerevisiae deletion strains, locus YPL241C, strain CIN2, stronger effect = lower value
[24] = S. cerevisiae deletion strains, locus YPR135W, strain CTF4, stronger effect = lower value

Measured: normalized growth

C=CC[C@H](N)C(=O)O
inactive: S. cerevisiae deletion strains, locus YAL040C, strain CLN3, stronger effect = lower value 0.997 | S. cerevisiae deletion strains, locus YCL061C, strain MRC1 (second series), stronger effect = lower value 1.01 | S. cerevisiae deletion strains, locus YDR363W, strain ESC2, stronger effect = lower value 0.962 | S. cerevisiae deletion strains, locus YER002W, strain NOP16, stronger effect = lower value 1.01 | S. cerevisiae deletion strains, locus YNL175C, strain NOP13, stronger effect = lower value 1.01 | S. cerevisiae deletion strains, locus YNL197C, strain WHI3, stronger effect = lower value 0.976 | S. cerevisiae deletion strains, locus YNL224C, strain SQS1, stronger effect = lower value 0.972 | S. cerevisiae deletion strains, locus YOR083W, strain WHI5 (second series), stronger effect = lower value 0.974 | [1] 0.99

COc1cccc(C2SCc3cc(C)c(C)cc3CS2)c1O
inactive: [2] 0.994 | S. cerevisiae deletion strains, locus YCL061C, strain MRC1, stronger effect = lower value 0.998 | [3] 0.992 | S. cerevisiae deletion strains, locus YDL134C, strain PPH21, stronger effect = lower value 1.02 | [4] 0.932 | [5] 1.03 | [6] 1.01 | [7] 1.01 | [8] 1.01 | [9] 0.972 | [10] 0.985 | S. cerevisiae deletion strains, locus YKL190W, strain CNB1, stronger effect = lower value 1.02 | [11] 1.07 | [12] 1.03 | [13] 1.04 | [14] 1.05 | [15] 0.999 | [16] 1 | [17] 0.902 | [18] 0.988 | [19] 0.986 | [20] 1.01 | [21] 0.982 | [22] 1.12 | [1] 0.904 | [23] 0.957 | [24] 1.01 | S. cerevisiae strains, strain wild type, stronger effect = lower value 1.01

CCOC(=O)CCC(C#N)(c1ccc(Cl)cc1)N1CCOCC1 (stereo not drawn)
inactive: S. cerevisiae deletion strains, locus YAL013W, strain DEP1, stronger effect = lower value 0.99 | [2] 0.997 | [3] 1.04 | [4] 1.05 | [5] 1 | [6] 1.01 | [7] 0.979 | [8] 0.978 | [9] 1.02 | [10] 1.01 | [11] 1.11 | [12] 0.982 | [13] 0.962 | [14] 1.01 | [15] 0.99 | [16] 0.983 | [17] 1.02 | [18] 0.993 | [19] 0.996 | [20] 0.988 | [21] 0.985 | [22] 0.904 | [1] 0.943 | [23] 0.992 | [24] 1.01

Cc1cc(N=Cc2cc(Cl)cc(Cl)c2O)no1
inactive: S. cerevisiae deletion strains, locus YAR019C, strain CDC15, stronger effect = lower value 0.945 | S. cerevisiae deletion strains, locus YBL105C, strain PKC1, stronger effect = lower value 0.964 | S. cerevisiae deletion strains, locus YBR135W, strain CKS1, stronger effect = lower value 0.971 | S. cerevisiae deletion strains, locus YBR136W, strain MEC1, stronger effect = lower value 0.953 | S. cerevisiae deletion strains, locus YBR160W, strain CDC28, stronger effect = lower value 0.964 | S. cerevisiae deletion strains, locus YDL017W, strain CDC7, stronger effect = lower value 0.968 | S. cerevisiae deletion strains, locus YDL028C, strain MPS1, stronger effect = lower value 0.95 | [3] 0.965 | S. cerevisiae deletion strains, locus YDL108W, strain KIN28, stronger effect = lower value 0.957 | S. cerevisiae deletion strains, locus YDL132W, strain cdc53, stronger effect = lower value 0.975 | S. cerevisiae deletion strains, locus YDR052C, strain DBF4, stronger effect = lower value 0.972 | S. cerevisiae deletion strains, locus YDR054C, strain cdc34, stronger effect = lower value 0.965 | S. cerevisiae deletion strains, locus YDR226W, strain ADK1, stronger effect = lower value 0.974 | S. cerevisiae deletion strains, locus YFL009W, strain cdc4, stronger effect = lower value 0.97 | S. cerevisiae deletion strains, locus YFL029C, strain CAK1, stronger effect = lower value 0.958 | S. cerevisiae deletion strains, locus YFR003C, strain YPI1, stronger effect = lower value 0.95 | S. cerevisiae deletion strains, locus YFR028C, strain CDC14, stronger effect = lower value 0.971 | S. cerevisiae deletion strains, locus YIL147C, strain SLN1, stronger effect = lower value 0.946 | S. cerevisiae deletion strains, locus YJL128C, strain PBS2, stronger effect = lower value 0.952 | S. cerevisiae deletion strains, locus YJR016C, strain ILV3, stronger effect = lower value 0.973 | S. cerevisiae deletion strains, locus YKL193C, strain SDS22, stronger effect = lower value 0.971 | S. cerevisiae deletion strains, locus YMR001C, strain CDC5, stronger effect = lower value 0.963 | S. cerevisiae deletion strains, locus YMR277W, strain FCP1, stronger effect = lower value 0.968 | S. cerevisiae deletion strains, locus YNL006W, strain LST8, stronger effect = lower value 0.969 | S. cerevisiae deletion strains, locus YNL161W, strain CBK1, stronger effect = lower value 0.967 | S. cerevisiae deletion strains, locus YNL207W, strain RIO2, stronger effect = lower value 0.977 | S. cerevisiae deletion strains, locus YNL222W, strain SSU72, stronger effect = lower value 0.96 | S. cerevisiae deletion strains, locus YOL078W, strain AVO1, stronger effect = lower value 0.967 | S. cerevisiae deletion strains, locus YOR329C, strain SCD5, stronger effect = lower value 0.952 | S. cerevisiae deletion strains, locus YPL209C, strain IPL1, stronger effect = lower value 0.969 | S. cerevisiae deletion strains, locus YPR025C, strain CCL1, stronger effect = lower value 0.969 | S. cerevisiae deletion strains, locus YPR106W, strain ISR1, stronger effect = lower value 0.976 | S. cerevisiae deletion strains, locus YPR111W, strain DBF20, stronger effect = lower value 0.972 | S. cerevisiae deletion strains, strain NNK1, stronger effect = lower value 0.965 | S. cerevisiae deletion strains, strain TSCII, stronger effect = lower value 0.96
active: S. cerevisiae deletion strains, locus YDL214C, strain PRR2, stronger effect = lower value 0.561 | S. cerevisiae deletion strains, locus YDR477W, strain SNF1, stronger effect = lower value 0.526 | S. cerevisiae deletion strains, locus YER123W, strain YCK3, stronger effect = lower value 0.307 | S. cerevisiae deletion strains, locus YER133W, strain GLC7, stronger effect = lower value 0.576 | S. cerevisiae deletion strains, locus YFR019W, strain FAB1, stronger effect = lower value 0.517 | S. cerevisiae deletion strains, locus YGR040W, strain KSS1, stronger effect = lower value 0.574 | S. cerevisiae deletion strains, locus YGR052W, strain FMP48, stronger effect = lower value 0.504 | S. cerevisiae deletion strains, locus YGR092W, strain DBF2, stronger effect = lower value 0.187 | [7] 0.26 | S. cerevisiae deletion strains, locus YHR079C, strain IRE1, stronger effect = lower value 0.249 | S. cerevisiae deletion strains, locus YHR082C, strain KSP1, stronger effect = lower value 0.493 | S. cerevisiae deletion strains, locus YHR205W, strain SCH9, stronger effect = lower value 0.407 | S. cerevisiae deletion strains, locus YJL095W, strain BCK1, stronger effect = lower value 0.259 | S. cerevisiae deletion strains, locus YJL157C, strain FAR1, stronger effect = lower value 0.478 | S. cerevisiae deletion strains, locus YJR066W, strain TOR1 (second series), stronger effect = lower value 0.565 | S. cerevisiae deletion strains, locus YJR066W, strain TOR1, stronger effect = lower value 0.387 | S. cerevisiae deletion strains, locus YKL048C, strain ELM1, stronger effect = lower value 0.651 | S. cerevisiae deletion strains, locus YKL067W, strain YNK1, stronger effect = lower value 0.521 | S. cerevisiae deletion strains, locus YKL101W, strain HSL1, stronger effect = lower value 0.5 | S. cerevisiae deletion strains, locus YKL203C, strain TOR2, stronger effect = lower value 0.613 | S. cerevisiae deletion strains, locus YLR113W, strain HOG1, stronger effect = lower value 0.337 | S. cerevisiae deletion strains, locus YLR133W, strain CKI1, stronger effect = lower value 0.486 | S. cerevisiae deletion strains, locus YLR403W, strain SFP1, stronger effect = lower value 0.375 | S. cerevisiae deletion strains, locus YML070W, strain DAK1, stronger effect = lower value 0.372 | S. cerevisiae deletion strains, locus YMR205C, strain PFK2 (second series), stronger effect = lower value 0.514 | S. cerevisiae deletion strains, locus YNL020C, strain ARK1, stronger effect = lower value 0.462 | S. cerevisiae deletion strains, locus YNL183C, strain NPR1, stronger effect = lower value 0.429 | S. cerevisiae deletion strains, locus YNL307C, strain MCK1 (second series), stronger effect = lower value 0.37 | S. cerevisiae deletion strains, locus YOL136C, strain PFK27, stronger effect = lower value 0.349 | S. cerevisiae deletion strains, locus YOR061W, strain CKA2, stronger effect = lower value 0.32 | S. cerevisiae deletion strains, locus YOR119C, strain RIO1, stronger effect = lower value 0.571 | S. cerevisiae deletion strains, locus YOR231W, strain MKK1, stronger effect = lower value 0.272 | S. cerevisiae deletion strains, locus YPL031C, strain PHO85, stronger effect = lower value 0.483 | S. cerevisiae deletion strains, locus YPL153C, strain RAD53, stronger effect = lower value 0.405 | S. cerevisiae deletion strains, locus YPL204W, strain HRR25, stronger effect = lower value 0.467 | S. cerevisiae deletion strains, locus YPL256C, strain CLN2, stronger effect = lower value 0.343
